Screen size: about 16,000 compounds; about 4,000 (25%) were called active. About 26% were inconclusive and are not listed. The call rests on the fitted dose curve; in most records, active means well fitted curve in the direction sought with a large enough effect; inconclusive means small, poorly fitted or top-dose-only effect, or effect the other way; inactive means no such curve, though single readings can be large or run the other way. A selection follows.

We go through 50 molecules from PubChem BioAssay AID1851 (National Center for Advancing Translational Sciences (NCATS), 2009).
On the % scale 0 is the no-effect control and ±100 the full control effect.

For this test, the target named is Cytochrome P450 2C9 (Homo sapiens) (UniProt P11712). The experiment in a line: Cytochrome panel assay with activity outcomes. Particulars: recombinant CYP, pro-luciferin dealkylation, luminescence, p450-cyp2c9; series mostly up to 57.1 µM; activity, negative = inhibition: at the top concentration.
Sequence of Cytochrome P450 2C9 (Homo sapiens) (P11712 whole entry, looked up): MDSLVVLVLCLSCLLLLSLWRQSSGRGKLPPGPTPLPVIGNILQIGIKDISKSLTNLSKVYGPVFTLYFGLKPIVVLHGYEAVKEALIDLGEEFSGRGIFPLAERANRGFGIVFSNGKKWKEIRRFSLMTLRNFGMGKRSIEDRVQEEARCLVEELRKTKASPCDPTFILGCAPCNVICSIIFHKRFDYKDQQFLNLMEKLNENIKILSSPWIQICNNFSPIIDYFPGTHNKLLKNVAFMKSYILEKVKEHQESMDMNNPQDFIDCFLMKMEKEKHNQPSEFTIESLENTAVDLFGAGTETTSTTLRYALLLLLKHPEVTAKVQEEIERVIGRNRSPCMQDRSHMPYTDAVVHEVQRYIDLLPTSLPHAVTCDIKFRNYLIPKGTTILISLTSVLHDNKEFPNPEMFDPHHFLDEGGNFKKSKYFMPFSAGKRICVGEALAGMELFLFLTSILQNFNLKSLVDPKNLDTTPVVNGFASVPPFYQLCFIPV
For `Cc1ccc([C@@]2(C)CC/C(=N/N=C3\CC[C@](C)(c4ccc(C)c(C)c4)c4cc(C)c(C)cc43)c3cc(C)c(C)cc32)cc1C`, the activity, negative = inhibition is -6.14% [at 11.4 µM] (inactive). With `COc1ccc2[nH]cc(CCNc3ncncc3-c3cccnc3)c2c1`, the “activity, negative = inhibition” value was 0.571% [at 2.29 µM] (inactive). On to `CC(=O)c1cccc(NC(=O)CCC2CCCC2)c1`, for which the half-maximal activity concentration (AC50) is 14.1 µM (active). For the molecule `C=C(C)[C@@H]1CC=C(C(=O)O)CC1`, the “activity, negative = inhibition” value was 3.86% (inactive).

As to `Cc1ccc(C)c(CN2C(=O)C3CCCN3c3ccc(C#N)cc32)c1` (stereo not given), the AC50 was 7.08 µM (active). Turning to `CCCCOc1cc(C[C@@H]2CNC(=O)N2)ccc1OC`, the “activity, negative = inhibition” value is -0.321% (inactive). On the same count and under the same terms, in the case of `O=C(N/N=C/C=C/c1ccc([N+](=O)[O-])cc1)c1cccs1` it was -12.7% (inactive). Regarding `CSCC[C@@H]1NC(=O)C/C=C\[C@@H](C)COC(=O)[C@H](C)COC1=O`, the activity, negative = inhibition is -7.38% [at 11.4 µM] (inactive). Turning to `O=C(Nc1ccc2c(c1)OCCO2)C1CCN(C(=O)c2ccccc2)CC1`, the “activity, negative = inhibition” value is -40.1% (inactive). Turning to `O=C1C2ON(c3ccccc3)C(c3ccncc3)C2C(=O)N1c1ccccc1` (stereo not given), the AC50 is 0.398 µM (active). Consider `COc1ccc(-c2noc(N(C)CC(=O)Nc3cccc(C(F)(F)F)c3)n2)cc1`, for which the AC50 was 5.01 µM (active). As to `COc1ccc(C2/C(=C(/O)c3ccc(Cl)cc3)C(=O)C(=O)N2CCN2CCOCC2)c(OC)c1` (stereo not given), the “activity, negative = inhibition” value is -24.6% (inactive). As to `OCc1ccc(-c2nn(Cc3ccccc3)c3ccccc23)o1`, the AC50 is 31.6 µM (active). In the case of `O=C(NCc1ccccc1Cl)c1ccc2c(=O)n(CCCN3CCCC3=O)c(=S)[nH]c2c1`, the AC50 was 8.91 µM (active). With `COC(=O)N1CCC2(CCCN(Cc3ccc(C#N)cc3)C2)CC1`, the concentration at half-maximal activity (AC50) is 12.6 µM (active). Consider `O=S(=O)(/N=C(/Nc1ccc(F)cc1F)c1ccc(Cl)cc1)c1ccccc1`, for which the “activity, negative = inhibition” value is -6.77% (inactive). Turning to `CCc1cc2c(nc1CC)CCN(CC/C(C)=N/OC[C@@H](O)COCc1ccco1)C2`, the activity, negative = inhibition is 17.1% [at 11.4 µM] (inactive). Regarding `Fc1ccc2nc(Nc3nc4c(s3)CCCC4)sc2c1`, the AC50 was 14.1 µM (active). For the molecule `N#Cc1cccc(-c2nc3cnc(N4CCOCC4)nc3n(C[C@H]3CCCO3)c2=O)c1`, the “activity, negative = inhibition” value was 8.64% (inactive).

For the molecule `COc1ccc(-c2nc3cnc(N4CCNCC4)nc3n(C)c2=O)cc1`, the “activity, negative = inhibition” value is -21.4% (inactive).

Take `C=CCN1CCN(c2nc3ccccc3nc2C#N)CC1`: the concentration at half-maximal activity (AC50) is 20 µM (active). Regarding `COc1cccc(Nc2ncc3nc(-c4cn(C)c5ccccc45)c(=O)n(CCC#N)c3n2)c1`, the “activity, negative = inhibition” value was -6.19% (inactive). `Cc1ncc([N+](=O)[O-])n1CC(C)O` (stereo not given): the “activity, negative = inhibition” value is 10% (inactive). Regarding `CCOC(=O)c1[nH]c2cc3c(cc2c1NC(=O)CN1CCC2(CC1)OCCO2)OCO3`, the “activity, negative = inhibition” value was -24.5% (inactive). `CC(C)n1nnnc1-c1cc(Cl)cc(Cl)c1`: the “activity, negative = inhibition” value is -15.1% (inactive). With `COc1ccc(Oc2ncc3nc(-c4cccs4)c(=O)n(C)c3n2)cc1`, the concentration at half-maximal activity (AC50) is 3.16 µM (active). Turning to `COC(=O)CCSc1cc([N+](=O)[O-])cc2c1c(C1OCCS1)nn2-c1ccccc1` (stereo not given), the AC50 was 10 µM (active).

Consider `CC(=O)OC[C@H]1O[C@@H](ON=C(C)C)[C@H](OC(C)=O)[C@@H](OC(C)=O)[C@H]1OC(C)=O`, for which the activity, negative = inhibition was 6.05% [at 11.4 µM] (inactive). In the case of `CC1(C)CC(=O)C(C(c2cccc(O)c2O)C2C(=O)CC(C)(C)CC2=O)C(=O)C1`, the activity, negative = inhibition was 3.72% [at 11.4 µM] (inactive).

Take `COc1ccc(CCNC(=O)c2ccc3c(=O)n(Cc4ccco4)c(=S)[nH]c3c2)cc1OC`: the AC50 is 4.47 µM (active).

`COc1cccc(Cn2c(=O)c(-c3cccc(C#N)c3)nc3cnc(OC)nc32)c1`: the concentration at half-maximal activity (AC50) was 12.6 µM (active). As to `CN1CCCN(C)C1c1cc([N+](=O)[O-])ccc1O`, the activity, negative = inhibition was -15.9% [at 11.4 µM] (inactive). For `COCCNc1cc(-c2ccccc2C(F)(F)F)ncn1`, the activity, negative = inhibition was 6.38% [at 2.29 µM] (inactive).

Consider `COc1ccc(C(=O)NC(=S)NC(C)C)cc1Br`, for which the “activity, negative = inhibition” value is -42.8% (inactive). As for `CSc1nc(O)c(Cc2ccccc2)c(=O)[nH]1`, the “activity, negative = inhibition” value is -25.9% (inactive). With `N#CCCn1c(=O)cnc2cnc(N3CCOCC3)nc21`, the “activity, negative = inhibition” value was 22.8% (inactive).

On to `CN(C)c1ncc2nc(CCc3ccccc3)c(=O)n(-c3ccccc3)c2n1`, for which the AC50 is 12.6 µM (active). Consider `Cc1ccc2nc(SCc3nc4c(cnn4-c4ccccc4)c(=O)[nH]3)[nH]c2c1`, for which the AC50 is 4.47 µM (active).

Take `CN1CCN(c2ncc3nc(-c4ccc(Cl)cc4)c(=O)n(C4CC4)c3n2)CC1`: the “activity, negative = inhibition” value is 1.45% (inactive).

On to `Cc1ccc(CC(=O)N2CC(C)OC(C)C2)cc1` (stereo not given), for which the “activity, negative = inhibition” value is 6.48% (inactive).

As for `Oc1ccc([C@@H]2CNCCc3c2cc(O)c(O)c3Cl)cc1`, the “activity, negative = inhibition” value is -2.43% (inactive). As for `COc1cccc(C(c2c(C)[nH]n(-c3ccccc3)c2=O)c2c(C)[nH]n(-c3ccccc3)c2=O)c1O`, the AC50 result is “inactive”. Regarding `O=C(O)[C@@H](O)c1ccc(F)cc1`, the activity, negative = inhibition is -3.58% [at 11.4 µM] (inactive).

Consider `CCOc1ccc(N(CC(=O)NCc2ccc(OC)cc2)S(=O)(=O)c2c(C)noc2C)cc1`, for which the “activity, negative = inhibition” value is 14% (inactive). Turning to `CN(CC(=O)O)Cc1c(O)c(Cl)cc(Cl)c1Cl`, the activity, negative = inhibition is 13.6% [at 11.4 µM] (inactive). The same measure, in the same setting: in the case of `O=C(c1cnccn1)N1CCC2(CC1)CCN(c1ccccc1)CC2` it was 3.2% (inactive); in that of `COc1ccccc1CN1CC[C@@]2(CCCN(S(=O)(=O)c3ccccc3)C2)C1`, -6.93% (inactive).

Regarding `Cc1cc(NC(=O)COC(=O)c2ccc(S(=O)(=O)N3CCCc4ccccc43)cc2)no1`, the half-maximal activity concentration (AC50) was 3.55 µM (active). As for `CC1Cc2ccccc2N1C(=O)Cn1c(=O)cc(O)c2ccccc21` (stereo not given), the AC50 was 14.1 µM (active). Consider `CCc1cc2c(NCc3ccco3)ncnc2s1`, for which the AC50 is 4.47 µM (active).
